Here are results for 26 compounds from PubChem BioAssay (NCATS).

Inconclusive results are not listed. Where a call stands in place of a potency, no number is given. The source made the active and inactive calls. Calls follow the shape of the dose curve; as a rule, active = well fitted activation curve with a large enough effect; inconclusive = small, poorly fitted or top-dose-only effect; inactive = flat fitted curve, though single readings scatter.
Potency is read from the fitted curve at half-maximal effect.

The test can be described thus: Cell Proliferation Assay against the TMD8 Cell Line (Caspase readout at 16 hrs) (AID 651712). To be noted: TMD8 lymphoma cells, caspase activation luminescence; series mostly up to 46.1 µM. From the text: One class of targeted therapeutics showing early clinical success in killing of ABC DLBCL lines are small molecule inhibitors of the Bruton tyrosine kinase (BTK) 11. Thus, we chose to investigate what additional compounds, if any, would synergize with the BTK inhibitor Ibrutinib (PCI-32765).
Prior to any combination assays, using an NCATS developed oncology compound library called the Mechanism of Interrogation Plate (MIPE), two well studied ABC DLBCL lines (TMD8 and HBL1) were screened using a cell viability assay (CellTiterGlo) and a 12-point titration series for each single agent. These initial experiments offered insight into the concentration range that offered the best coverage of activity and non-activity to assure relevant data is generated. In addition to the viability signature associated with this library, we examined the apoptotic response of each agent versus the TMD8 line as judged by caspase 3/7 activation. Activity was assayed at both 8 and 16 hour time-points to gain an appreciation of which agents induced an apoptotic response in a reasonable timeframe from a therapeutic exposure perspective. MIPE was also assayed for single agent viability in a human mesenchymal stem cell (hMSC) line as a surrogate of each library members potential therapeutic index.
The combination plates were then generated by choosing 20 of the best compounds from this single agent screen and plated in the presence of the BTK inhibitor. The first analysis was carried out using 6x6 dose response blocks for each of the 20 compounds. […] In addition to the cell viability assay, the parallel caspase 3/7 activation and viability in hMSC assays were carried out in the 10x10 format.
A total of 500 log growing TMD8 cells are seeded per well in 5 uL of a RPMI with glutamine (or Glutamax), without phenol red plus 5% FBS and 1X Pen/Strep into 1536 -solid white high base tissue culture treated Greiner One Bio Plates (789173-F) using a multidrop combi dispenser and a small sterile cassette. Compounds and controls totaling 23nL per well (negative control DMSO and positive control 9.2 uM Bortezomib-final) are immediately added to the plates using a 1536 head pin tool from Kalypsys. The plates are then covered with stainless steel gasket lids from Kalypsys and incubated for either 16 hours at 37C under 95% relative humidity with 5% CO2. After the desired incubation time, the plates are removed and allowed to reach room temperature before 3 uL of the Caspase Glo reagent (Promega) is added using an Aurora Flying Reagent Dispenser Bioraptor. The plates are then spun at 1000 rpms to remove bubbles and incubated for 15 minutes at room temperature before read on a ViewLux using a luminescent filter with a 10 second exposure. The relative luciferase units are used to calculated percent activity using DMSO as 0% and Bortezomib as 100%.
In the case of `Cc1ccc(NC(=O)c2ccc(CN3CCN(C)CC3)cc2)cc1Nc1nc(-c2cccnc2)cs1`, the Potency entry was “inactive”.
Take `O=C(Nc1ccc(OC(F)(F)F)cc1)c1sccc1NCc1ccnc2ccccc12`: the Potency result was “inactive”.
Next, `CCc1cc(-c2n[nH]c(C)c2-c2ccc3c(c2)OCCO3)c(O)cc1O`: 23.5 µM (active); `COc1cc2c(cc1OC)CC(=O)N(CCCN(C)C[C@H]1Cc3cc(OC)c(OC)cc31)CC2`: “inactive”; `CCCCn1c(=O)n(Cc2ccccc2F)c(=O)c2[nH]c(Cc3ccc(NC(C)=O)cc3)nc21`: “inactive”.
For the compound `CNC(=O)c1cc(Oc2ccc(NC(=O)Nc3ccc(Cl)c(C(F)(F)F)c3)c(F)c2)ccn1`, the Potency result was “inactive”.
For the compound `COc1cccc(OC)c1-c1cc(C(=O)NC2(C(=O)O)C3CC4CC(C3)CC2C4)nn1-c1ccnc2cc(Cl)ccc12` (stereo unspecified), the Potency is 23.5 µM (active).
As for `CCCCOCCOc1nc(-c2ccc(C(=O)O)c(F)c2)sc1C`, the entry is “inactive”; as for `CC(C)Oc1cc(Nc2nc(N[C@@H](C)c3ccc(F)cn3)ncc2Cl)[nH]n1`, “inactive”; as for `NC(=O)c1ccc(N(C(N)=O)c2c(F)cccc2F)nc1-c1ccc(F)cc1F`, “inactive”.
For the compound `CN1C(=O)C(Cc2c[nH]c3ccccc23)NC1=S` (stereo unspecified), the Potency entry is “inactive”.
Regarding `COc1nc(C)cnc1NS(=O)(=O)c1cccnc1-c1ccc(-c2nnco2)cc1`, the Potency entry is “inactive”.
Consider `CCC=CC[C@H]1C(=O)CC[C@@H]1CC(=O)OC`, for which the Potency entry is “inactive”.
As for `O=C(Nc1cccc(Cl)c1)Nc1ncc(CCNc2ncnc3ccsc23)s1`, the Potency result was “inactive”.
As for `Cc1cc2c(cc1C1(c3ccc(C(=O)O)cn3)CC1)C(C)(C)CCC2(C)C`, the entry is “inactive”.
With `Nc1ccc(-c2ccc3ncc4ccc(=O)n(-c5cccc(C(F)(F)F)c5)c4c3c2)cn1`, the Potency was 0.118 µM (active).
For `CCN(CC)CCCCNc1nc2cc(Cl)c(Cl)cc2nc1-c1ccc(-c2cccs2)s1`, the Potency result is “inactive”.
As to `OCCn1cc(-c2ccc3c(c2)CCC3=NO)c(-c2ccncc2)n1`, the Potency entry was “inactive”.
Regarding `CC(C)n1c(C=C[C@H](O)C[C@H](O)CC(=O)O)c(-c2ccc(F)cc2)c2ccccc21`, the Potency entry is “inactive”.
As for `CCC(=O)N1CCN(c2ccc(-n3c(=O)ccc4cnc5ccc(-c6cnc7ccccc7c6)cc5c43)cc2C(F)(F)F)CC1`, the figure is 18.7 µM (active); as for `Cn1cc(-c2ccc3nnc(Sc4ccc5ncccc5c4)n3n2)cn1`, “inactive”; as for `CCCCc1ccc(NS(=O)(=O)c2ccc(C)c(C(=O)N3CCN(c4cccc(C)c4C)CC3)c2)cc1`, 20.9 µM (active).
Regarding `O=C(O)c1ccc(O)c2ncc(N3CCOCC3)cc12`, the Potency result was “inactive”.
As for `CC(O)=C(C#N)C(=O)Nc1ccc(C(F)(F)F)cc1`, the entry is “inactive”; as for `Cc1csc(-c2nnc(Nc3ccc(Oc4ncccc4-c4ccnc(N)n4)cc3)c3ccccc23)c1`, 23.5 µM (active).
As for `CC(=O)NCCC(=O)N[C@@H](CCC(N)=O)C(=O)N[C@@H](CO)C(=O)N[C@@H](CCC(N)=O)C(=O)N[C@@H](CCC(N)=O)C(=O)N[C@H](C(=O)N[C@@H](Cc1ccccc1)C(=O)N[C@]1(C)CCCCCCC=CCCC[C@@](C)(C(=O)N[C@@H](CCC(N)=O)C(=O)N[C@@H](CC(N)=O)C(N)=O)NC(=O)[C@H](CC(C)C)NC(=O)[C@H](CC(C)C)NC(=O)[C@@H](CCCNC(=N)N)NC(=O)[C@H](Cc2c[nH]c3ccccc23)NC(=O)[C@H](CC(C)C)NC(=O)[C@H](CC(N)=O)NC1=O)[C@H](C)O`, the Potency result is “inactive”.
